According to paper PMC5540273 (PLoS ONE, 2017):

Legend:
Settings in all cases: concentration: 1 μM, replicates: in singlicate; n = 1
BRSK1 = tested on: BRSK1
BRSK2 = tested on: BRSK2
BTK = tested on: BTK
BUB1 = tested on: BUB1
CAMK1B = tested on: CAMK1B
CAMK1D = tested on: CAMK1D
CAMK1G = tested on: CAMK1G
CAMK1 = tested on: CAMK1
CAMK2A = tested on: CAMK2A
CAMK2B = tested on: CAMK2B
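Note: KINOMEscan kinase panel screen.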

| SMILES | %Inh (BRSK1) [%] | %Inh (BRSK2) [%] | %Inh (BTK) [%] | %Inh (BUB1) [%] | %Inh (CAMK1B) [%] | %Inh (CAMK1D) [%] | %Inh (CAMK1G) [%] | %Inh (CAMK1) [%] | %Inh (CAMK2A) [%] | %Inh (CAMK2B) [%] |
| --- | --- | --- | --- | --- | --- | --- | --- | --- | --- | --- |
| O=C(Nc1ccccc1)Nc1ccc(Oc2ccc3nccn3n2)cc1 | 0 | 0 | 0 | 0 | 0 | 0 | 0 | 0 | 0 | 0 |
| CNc1nccc(-c2c(-c3ccc(F)cc3)ncn2CCCN2CCOCC2)n1 [SB-222516] | 0 | 3 | 0 | 0 | 0 | 0 | 0 | 0 | 8 | 16 |
| CCC(CC)(CC)n1cnc2c(N)ncnc21 [SKF-97620] | 0 | 15 | 0 | 48 | 18 | 4 | 6 | 3 | 0 | 0 |
| Cl.Cn1ccc(-c2cccc(Nc3ccnc4cc(-c5nccs5)ccc34)c2)n1 [GW525701] | 0 | 38 | 0 | 62 | 3 | 3 | 38 | 0 | 0 | 0 |
| C[C@H]1CC[C@@H](C(=O)Nc2ccccc2)CN1c1cc(-c2ccc3c(N)n[nH]c3c2)nc(N)n1 [GSK2283293] | 0 | 0 | 0 | 49 | 23 | 17 | 0 | 11 | 0 | 0 |
